In PMC4336329 (PLoS ONE, 2015):
Screen size: about 310,000 compounds; about 2,200 (0.71%) showed an effect of 50% or more. The effect is printed as a negative number. This excerpt belongs to a sample that is enriched for strong results.

Molecular target: human ether-à-go-go-related gene (hERG) potassium channel (human, UniProt Q12809)
Assay: primary screen, population patch clamp on CHO cells stably expressing hERG; higher = less effect of the substance

Chain of human ether-à-go-go-related gene (hERG) potassium channel (Q12809 whole entry, looked up): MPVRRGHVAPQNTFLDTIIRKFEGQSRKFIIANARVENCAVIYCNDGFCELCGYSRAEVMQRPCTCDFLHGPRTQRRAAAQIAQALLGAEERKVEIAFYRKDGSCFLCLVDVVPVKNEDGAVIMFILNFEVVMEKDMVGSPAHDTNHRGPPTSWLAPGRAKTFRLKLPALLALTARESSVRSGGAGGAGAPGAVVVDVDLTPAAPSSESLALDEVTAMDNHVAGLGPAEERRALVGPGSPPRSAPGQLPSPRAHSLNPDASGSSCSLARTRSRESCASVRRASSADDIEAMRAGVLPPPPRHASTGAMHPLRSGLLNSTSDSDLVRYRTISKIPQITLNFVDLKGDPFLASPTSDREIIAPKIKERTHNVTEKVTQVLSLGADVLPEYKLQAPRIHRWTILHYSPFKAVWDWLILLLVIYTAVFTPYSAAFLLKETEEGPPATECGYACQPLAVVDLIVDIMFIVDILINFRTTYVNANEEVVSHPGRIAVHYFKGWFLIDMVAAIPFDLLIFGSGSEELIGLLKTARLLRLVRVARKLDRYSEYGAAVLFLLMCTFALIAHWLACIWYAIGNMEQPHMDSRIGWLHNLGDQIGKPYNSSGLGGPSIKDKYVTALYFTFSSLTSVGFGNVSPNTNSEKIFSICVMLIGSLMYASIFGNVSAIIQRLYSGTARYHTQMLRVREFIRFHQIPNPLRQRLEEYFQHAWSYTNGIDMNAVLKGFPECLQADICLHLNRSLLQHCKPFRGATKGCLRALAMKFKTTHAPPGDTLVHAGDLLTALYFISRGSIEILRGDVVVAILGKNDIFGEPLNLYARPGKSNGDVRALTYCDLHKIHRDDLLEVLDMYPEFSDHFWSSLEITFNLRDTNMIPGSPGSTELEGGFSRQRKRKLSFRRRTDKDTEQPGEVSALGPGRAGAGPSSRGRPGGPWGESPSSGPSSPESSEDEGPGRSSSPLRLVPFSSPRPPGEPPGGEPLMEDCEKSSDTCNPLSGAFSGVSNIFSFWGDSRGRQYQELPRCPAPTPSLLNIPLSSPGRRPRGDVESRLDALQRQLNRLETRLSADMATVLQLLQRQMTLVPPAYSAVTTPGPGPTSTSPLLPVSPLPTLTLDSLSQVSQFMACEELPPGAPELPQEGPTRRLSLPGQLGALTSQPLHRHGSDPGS

Structure (SMILES) | hERG current change (%, negative = inhibition) at 1uM
Cc1ccc(N2C(=O)N(CC(=O)Nc3ccc(C)cc3C)C(=O)C2C)cc1 (stereo not drawn) | 7.69%
CCC(Cc1ccccc1)NS(=O)(=O)c1csc(C(N)=O)c1 (stereo not drawn) | 22.5%
COCCCNC(=O)c1cc2c(=O)n3cc(C)ccc3nc2nc1NCC1CCCO1 (stereo not drawn) | -26.6%
CCCCN(CCCC)CC(O)COc1ccc(Br)cc1 (stereo not drawn) | -43.6%
c1cnc2ccc(C(c3nnnn3C3CCCCC3)N3CCN(C4CCCCC4)CC3)cc2c1 (stereo not drawn) | -87%
C=CCc1ccc(OCC(O)CN2CCN(c3ccccc3)CC2)c(OC)c1.Cl (stereo not drawn) | -33.7%
O=C(CN1CCN(C(=O)c2ccco2)CC1)NCc1ccc(Cl)cc1 | -35.1%
CCN(CC)CCCNC(=O)c1nn(-c2ccc(OC)cc2OC)c(=O)c2ccccc12 | 8.97%
Cc1cc(-c2ccc(C)c(S(=O)(=O)Nc3cc(C)on3)c2)on1 | 1.77%
OC(CCCN1CCC(O)(c2ccc(Cl)cc2)CC1)c1ccc(F)cc1 (stereo not drawn) | -72.7%
COc1ccc(C(=O)N2CCC(C(=O)c3ccc(F)cc3)CC2)cc1 | -66.1%
N=c1c(C(=O)NCc2ccc(F)cc2)cc2c(=O)n3ccccc3nc2n1CC1CCCO1 (stereo not drawn) | -85.3%
CCOc1ccc(CN2CCN(C3CCSCC3)CC2CCO)cc1 (stereo not drawn) | -76.2%
CCCN1CCN(CCCNC(=O)c2ccc3c(c2)NC(=O)c2ccccc2S3)CC1 | 9.21%
Cc1ccc(-n2cccn2)c(CN2CCCC(C(=O)c3sccc3C)C2)c1 (stereo not drawn) | -82.8%
CCOC(=O)C1(CC2CC2)CCN(Cc2cnc(N(C)C)s2)CC1 | 3.01%
Cc1ccc(Nc2nc(N)nc(CN3CCN(Cc4ccc5c(c4)OCO5)CC3)n2)c(C)c1 | -70.5%
Cc1ccc(C(=O)Nc2nc3ccccc3n2CCN2CCCC2)cc1 | -19.5%
CC(=O)C[C@H]1c2ccccc2S(=O)(=O)N1C1CCCC1 | 14.6%
COc1cccc(CN(C)CC(=O)NCc2ccccc2Cl)c1 | 14.6%
COc1cc(NC(=S)NC(=O)c2ccccc2F)ccc1NC(=O)c1ccco1 | 7.37%
Cl.c1ccc(COc2ccccc2CNC23CC4CC(CC(C4)C2)C3)cc1 | -73.8%

Structure (SMILES) | hERG current change (%, negative = inhibition) at 1uM
COc1ccccc1C1=NCc2nnc(CSC)n2-c2ccc(Cl)cc21 | 0.0726%
COc1ccc(CCNC(=O)c2ccc3nc(N4CCOCC4)sc3c2)cc1OC | 4.99%
CCCn1c(SCC(=O)Nc2cccc(F)c2)nc(O)cc1=O | 9.12%
CCOC(=O)C1(Cc2cccc(OC)c2)CCN(CC2CC=CCC2)CC1 (stereo not drawn) | -50.6%
Cc1ccc2nc(SCC(=O)N3CCCCC3)nc(=O)n2c1 | 12.4%
CCOCCCNC(=S)Nc1ccc2nc(N3CCCC3)cc(C)c2c1 | -74.8%
Cc1ccc(N2CC(C(=O)N3CCc4ccccc4C3)CC2=O)cc1 (stereo not drawn) | -17.7%
N#Cc1cccc(NC(=O)c2ccc(S(=O)(=O)N3CCOCC3)cc2)c1 | 0.709%
COc1ccccc1C(=O)N/C(=C/c1ccc(Br)cc1)C(=O)NCCCn1ccnc1 | -84.8%
O=C(c1cccc(C(F)(F)F)c1)C1CCCN(Cc2ncc[nH]2)C1 (stereo not drawn) | 11.1%
COc1ccc2[nH]c3c(=O)n(CCN4CCOCC4)cnc3c2c1 | 9.44%
COCc1cc(=O)[nH]c(Nc2nc(C)c3ccccc3n2)n1 | 6.35%
O=C(N/C(=C/c1ccccc1)C(=O)N1CCOCC1)c1ccc([N+](=O)[O-])cc1 | -19.6%
Cc1ccc(C(=O)Nc2ccc(OCc3ccccc3)cc2)cc1[N+](=O)[O-] | 2%
COc1ccc(CN2CCCC(C(=O)c3cccc(OC(C)C)c3)C2)cc1Cn1cccn1 (stereo not drawn) | -3.41%
NC(=O)CSc1nc2c(c(=O)n1-c1ccccc1)C1(CCCCC1)Cc1ccccc1-2 | 16.4%
O=C(CCN1CCN(CC(=O)Nc2ccccc2F)CC1)Nc1ccccc1F | -38.4%
O=C1NC(=Nc2cccc([N+](=O)[O-])c2)SC1(CO)CO | 2.12%
COc1ccccc1C1=NOC(C(=O)N2CCN(C(=O)c3ccco3)CC2)C1 (stereo not drawn) | 8.33%
COc1cc(CNCCc2ccccc2)ccc1OCc1ccc(Cl)nc1.Cl | -0.117%
Cc1cc(C)cc(NC(=S)NC2CC3CCCC(C2)N3C2CC2)c1 (stereo not drawn) | -32%
O=C(c1cccc(C(F)(F)F)c1)N1CCCC1 | 8.42%

Structure (SMILES) | hERG current change (%, negative = inhibition) at 1uM
Cc1cccc(-c2ccc(NC(=O)C3CCN(CC4CC4)CC3)cc2)c1 | -5.16%
Cc1ccc(NCc2nnc(SCc3ccc(C#N)cc3)n2Cc2ccco2)c(C)c1 | -54.9%
COc1ccc(N2CCN(C(=O)c3ccc(F)cc3)CC2)c([N+](=O)[O-])c1 | -38.3%
O=C(Nc1cccc2ccccc12)/C(=C\c1cccc([N+](=O)[O-])c1)NC(=O)c1cccs1 | -67.7%
CC(C)c1ccc(/C=C(\NC(=O)c2ccccc2)C(=O)NCCCn2ccnc2)cc1 | -63.2%
CC1CC(=O)Nc2ccccc2N1C(=O)Nc1ccc(F)cc1 (stereo not drawn) | 9.77%
O=C(c1ccc2c(c1)OCO2)C1CCCN(Cc2ccccc2OC(F)F)C1 (stereo not drawn) | -16.9%
CCOCc1c(C(=O)NCc2ccccc2CN2CCCC2)oc2ccccc12 | -60.1%
O=C(O)c1ccc(CSc2nnnn2-c2ccc(F)cc2)cc1 | 6.99%
O=C1CC2(CCN(C(=O)c3ccccc3Br)CC2)Oc2ccccc21 | -51.4%
CC1(C)Cc2c(cnn2-c2ccc(F)cc2)C(NC(=O)c2cnccn2)C1 (stereo not drawn) | -6.77%
Cn1c(C(=O)NC2CCCCC2)cc2c(=O)n3ccccc3nc21 | 13.4%
CCOC(=O)c1cnc2c(OC)cccc2c1Oc1ccccc1 | 11%
CN1CCN(C(=O)CCC(=O)NCc2ccc(F)cc2)CC1 | 9.84%
Cc1ccc(S(=O)(=O)N2CCC(C(=O)Nc3ncccc3O)CC2)cc1 | -13.8%
Cc1sc2nc(CN3CCOCC3)nc(NS(=O)(=O)c3ccc4c(c3)OCCO4)c2c1C | 13.1%
CCOC(=O)C1(CCOc2ccccc2)CCN(Cc2cnc(C)s2)CC1 | -18.8%
Nc1n[nH]c2cc(=O)n(-c3cccc(C(F)(F)F)c3)nc12 | 12.3%
Fc1ccc(NC(=S)N2CCN(C/C=C/c3ccccc3)CC2)c(F)c1 | 13%
N=c1c(C(=O)NCCc2ccccc2)cc2c(=O)n3ccccc3nc2n1Cc1ccco1 | -67.5%
COc1ccc(CCN(C)C(=O)c2ccc(S(=O)(=O)Nc3ccccc3C)cc2)cc1OC | 10.8%
CC(C)CN1CCN(Cc2cccn2-c2ccccn2)CC1CCO (stereo not drawn) | -18.8%

Structure (SMILES) | hERG current change (%, negative = inhibition) at 1uM
Cc1ccc(C(OCC(O)CN2CCCCC2CO)c2ccccc2)cc1 (stereo not drawn) | -39.7%
N=c1c(S(=O)(=O)c2ccccc2)cc2c(=O)n3ccccc3nc2n1Cc1cccnc1 | 6.5%
Cc1ccc(Cn2c(SCCN3CCCCC3)nc3c2c(=O)n(C)c(=O)n3C)cc1 | -67.1%
Cl.NS(=O)(=O)c1ccc(CCNCc2ccccc2OCc2ccc(Cl)cc2)cc1 | -70.5%
CN(C)C(=S)Nc1ccc(Br)cc1Cl | 7.39%
CCN1CCN(c2cc(C)c3cc(NC(=S)NCCCOC)ccc3n2)CC1 | 12.1%
CCCCn1c2c(c(=N)c3c1CCC3)CCC2.I | 5.32%
O=C(Cc1ccc([N+](=O)[O-])cc1)N1CCN(c2ccc([N+](=O)[O-])cc2)CC1 | -82.5%
COc1cccc(C(=O)N2CCN(C(=O)COc3ccc4ccccc4c3)CC2)c1 | -3.85%
CCN1CCN(c2ncnc3scc(-c4ccc(C)c(C)c4)c23)CC1 | -50.8%
CCN(CC)CCN(C(=O)C1=COCCO1)c1nc2cc(C)cc(C)c2s1.Cl | -36.7%
C=CCn1c(COc2ccc(Cl)cc2)nnc1SCC(=O)N/N=C/c1cccc(O)c1 | 4.13%
CC(C)c1ccc(/C=C(\NC(=O)c2ccccc2)C(=O)NCCCN2CCOCC2)cc1 | -35.8%
CCCCc1ccc(-c2nc(NC(=O)C3C4CCC(O4)C3C(=O)O)sc2C)cc1 (stereo not drawn) | 11.9%
COc1ccc(Cc2noc(CN3CCCN(C4Cc5ccccc5C4)CC3)n2)cc1OC | -44.4%
CCOc1ccc(C2c3c(oc4cc(C)c(C)cc4c3=O)C(=O)N2CCCN(C)C)cc1OC (stereo not drawn) | 4.1%
COc1cc(OC)cc(C(=O)N[C@H](C(=O)OCC(=O)NC(=O)c2cccn2C)C(C)C)c1 | 6.95%
OCCC1CN(CCCc2ccccc2)CCN1Cc1ccccc1 (stereo not drawn) | -35.6%
O=[N+]([O-])c1ccc(C[n+]2cccc3c4ccccc4ccc32)cc1.[Br-] | -18%
Cc1ccc(OCCCC(=O)Nc2ccc(S(N)(=O)=O)cc2)cc1 | 9.66%
Cc1ccc2c(Cl)c(C(=O)NC3CC3)sc2c1 | 9.87%
